In the supplement of paper PMC3545927:
The list shows a part of the results. No count for the full screen is at hand.

Biological target: furin, P09958
Test: furin cleavage Z-score vs untreated control; higher = more cleavage, active = 3.5 or more, inactive = 1 or less, 8 variable residues between constant flanks
In short: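 The cleavage Z-score was derived for purified furin acting on 8-mer peptides held on magnetic beads and fused to a cDNA oligonucleotide. Digests lasted 7.5, 15 or 30 min at 1:10 enzyme:substrate in 50 mM HEPES pH 7.5 with CaCl2 and NaCl. Sequencing counts of released DNA, log-transformed against furin-free reactions, were lowess-adjusted and scaled by median absolute deviation.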

Chain of furin, P09958 (P09958 whole entry): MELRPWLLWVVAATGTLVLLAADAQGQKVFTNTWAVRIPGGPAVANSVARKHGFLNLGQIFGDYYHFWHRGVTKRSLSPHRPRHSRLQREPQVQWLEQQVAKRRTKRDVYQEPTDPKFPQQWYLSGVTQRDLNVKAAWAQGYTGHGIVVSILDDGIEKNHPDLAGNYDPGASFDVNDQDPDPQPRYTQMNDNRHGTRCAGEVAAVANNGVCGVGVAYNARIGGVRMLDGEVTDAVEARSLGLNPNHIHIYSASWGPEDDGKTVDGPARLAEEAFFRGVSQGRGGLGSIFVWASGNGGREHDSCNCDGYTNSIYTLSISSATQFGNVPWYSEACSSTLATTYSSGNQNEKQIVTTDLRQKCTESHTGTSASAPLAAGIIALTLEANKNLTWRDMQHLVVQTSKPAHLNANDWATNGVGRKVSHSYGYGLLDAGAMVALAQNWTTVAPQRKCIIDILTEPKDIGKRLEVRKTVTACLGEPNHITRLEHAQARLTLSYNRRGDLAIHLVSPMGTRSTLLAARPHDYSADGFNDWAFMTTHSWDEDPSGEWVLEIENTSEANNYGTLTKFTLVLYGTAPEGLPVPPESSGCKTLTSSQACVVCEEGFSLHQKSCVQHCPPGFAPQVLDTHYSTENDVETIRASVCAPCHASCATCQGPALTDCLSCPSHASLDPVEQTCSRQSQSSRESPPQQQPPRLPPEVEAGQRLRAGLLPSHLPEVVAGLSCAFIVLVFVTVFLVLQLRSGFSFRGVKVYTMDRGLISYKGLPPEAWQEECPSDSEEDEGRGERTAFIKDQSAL

## CAQEECSQHLAGNASASA [HC1682]
7.5 min
  furin cleavage Z-score: -0.746 (inactive)
15 min
  furin cleavage Z-score: 0.819 (inactive)
30 min
  furin cleavage Z-score: 1.15

## CACVIGGAGNAGNASASA [HC445]
7.5 min
  furin cleavage Z-score: -1.36 (inactive)
15 min
  furin cleavage Z-score: -2.02 (inactive)
30 min
  furin cleavage Z-score: -1.24 (inactive)

## CARQARRVGGAGNASASA [FS-1766]
7.5 min
  furin cleavage Z-score: -0.614 (inactive)
15 min
  furin cleavage Z-score: -0.316 (inactive)
30 min
  furin cleavage Z-score: -0.000733 (inactive)

## CARQVRGVTQAGNASASA [FS-2447]
7.5 min
  furin cleavage Z-score: -1.36 (inactive)
15 min
  furin cleavage Z-score: 0.0563 (inactive)
30 min
  furin cleavage Z-score: 0.556 (inactive)

## CARQVRCVGNAGNASASA [FS-3045]
7.5 min
  furin cleavage Z-score: 3.15
15 min
  furin cleavage Z-score: 3.4
30 min
  furin cleavage Z-score: 5.33 (active)

## CARKIRVNGTAGNASASA [FS-2422]
7.5 min
  furin cleavage Z-score: -0.334 (inactive)
15 min
  furin cleavage Z-score: 0.321 (inactive)
30 min
  furin cleavage Z-score: -1.68 (inactive)

## CARKIRTVGNAGNASASA [FS-1726]
7.5 min
  furin cleavage Z-score: 5.44 (active)
15 min
  furin cleavage Z-score: 7.79 (active)
30 min
  furin cleavage Z-score: 7.77 (active)

## CASGFVSLLAAGNASASA [HC359]
7.5 min
  furin cleavage Z-score: 0.181 (inactive)
15 min
  furin cleavage Z-score: 0.268 (inactive)
30 min
  furin cleavage Z-score: 0.641 (inactive)

## CAVFTDNSSPAGNASASA [HC765]
7.5 min
  furin cleavage Z-score: -0.215 (inactive)
15 min
  furin cleavage Z-score: -0.103 (inactive)
30 min
  furin cleavage Z-score: 0.299 (inactive)

## CAEPLDLPPIAGNASASA [HC1598]
7.5 min
  furin cleavage Z-score: 0.806 (inactive)
15 min
  furin cleavage Z-score: 1.44
30 min
  furin cleavage Z-score: 0.441 (inactive)

## CAVPSTEDLVAGNASASA [HC1097]
7.5 min
  furin cleavage Z-score: -2.52 (inactive)
15 min
  furin cleavage Z-score: -0.505 (inactive)
30 min
  furin cleavage Z-score: 0.561 (inactive)

## CAAVRRLVGNAGNASASA [FS-1667]
7.5 min
  furin cleavage Z-score: -1.38 (inactive)
15 min
  furin cleavage Z-score: -1.34 (inactive)
30 min
  furin cleavage Z-score: -1.08 (inactive)

## CARVRRANTFAGNASASA [FS-2622]
7.5 min
  furin cleavage Z-score: 3.44
15 min
  furin cleavage Z-score: 5.83 (active)
30 min
  furin cleavage Z-score: 5.99 (active)

## CARVRRRSVQAGNASASA [FS-3175]
7.5 min
  furin cleavage Z-score: 0.273 (inactive)
15 min
  furin cleavage Z-score: 0.235 (inactive)
30 min
  furin cleavage Z-score: 0.754 (inactive)

## CARVRRAVRIAGNASASA [FS-2107]
7.5 min
  furin cleavage Z-score: 2.88
15 min
  furin cleavage Z-score: 2.85
30 min
  furin cleavage Z-score: 5.12 (active)

## CAASRQAEVIAGNASASA [HC1030]
7.5 min
  furin cleavage Z-score: -0.216 (inactive)
15 min
  furin cleavage Z-score: -0.538 (inactive)
30 min
  furin cleavage Z-score: -1.56 (inactive)

## CARVMRWNSKAGNASASA [FS-3120]
7.5 min
  furin cleavage Z-score: -0.31 (inactive)
15 min
  furin cleavage Z-score: 0.804 (inactive)
30 min
  furin cleavage Z-score: 2.88

## CARVRRLVRHAGNASASA [FS-3240]
7.5 min
  furin cleavage Z-score: 12.5 (active)
15 min
  furin cleavage Z-score: 11.6 (active)
30 min
  furin cleavage Z-score: 9.85 (active)

## CARVRRAWVIAGNASASA [FS-3124]
7.5 min
  furin cleavage Z-score: 1.98
15 min
  furin cleavage Z-score: 4.98 (active)
30 min
  furin cleavage Z-score: 7.77 (active)
